These results are taken from PubChem BioAssay AID651784 (National Center for Advancing Translational Sciences (NCATS), 2012).

Results filed as inconclusive are left out. Active and inactive are the calls of the source. The call rests on the fitted dose curve; in most records, active means well fitted inhibition curve with a large enough effect; inconclusive means small, poorly fitted or top-dose-only effect; inactive means no such curve, though single readings can be large or run the other way.
Potency means the concentration at half of the fitted maximal effect.

This assay in a line: Acumen qHTS Assay for Inhibitors of the mTORC1 Signaling Pathway in MEF (Tsc2-/-, p53-/-) Cells: Hit Validation. Further: nearly all actives have a fitted effect of over 65% in size. As to conditions: Acumen imaging; activity change, negative = inhibition: at 37.3 µM (top of the series). An excerpt:
The mammalian target of rapamycin (mTOR) is an intracellular serine/threonine kinase Aberrant regulation of mTOR signaling plays a causative role in a number of human diseases, including cancer, benign tumors such as lymphangioleiomyomatosis (LAM) and Tuberous Sclerosis Complex (TSC), and metabolic diseases such as diabetes and obesity. This project aims to identify inhibitors of ribosomal protein S6 (rpS6) phosphorylation. The phosphorylation of rpS6 is a key event downstream of mTOR activation. The assay uses a phospho-specific antibody of phospho-rpS6 to detect inhibitors of mTOR activation. Mutations in the Tsc1 and Tsc2 genes are the underlying genetic lesions responsible for TSC, causing constitutive activation of the mTORC1 pathway and leading to profound effects on cell metabolism. Aberrant metabolism in cancer has recently received significant attention as a target to develop therapeutic agents in the treatment of cancer.1 As Tsc2-/- cells have lost the ability to respond to energy and growth factor deprivation, these cells are unable to properly down regulate cellular biosynthetic processes in response to metabolic stress, and are thus extremely sensitive to glucose deprivation-induced death.2 A central goal of this project is to explore the unique cell survival and metabolic properties of cells with Tsc1 or Tsc2 by screening for compounds that selectively target the Tsc2-/- MEFs by screening both Tsc2-/- and WT MEF cell lines. We hope to better understand these aspects of TSC physiology in order to exploit them for therapeutic benefit.
NIH Molecular Libraries Probe Production Centers Network [MLPCN]
NIH Chemical Genomics Center [NCGC]
Assay Submitter (PI): Blenis, John; Harvard University
For quantitative high throughput analysis of mTORC1 signaling, we developed a cell-based assay for immuno-fluorescence based detection of rpS6 phosphorylation on the Acumen Explorer that will be used a platform for the primary small molecule screen. Mouse embryonic fibroblasts (MEFs) are cultured in 1536-well plates using DMEM + 10% FBS. Twenty-four hrs after plating, test compounds (solubilized in DMSO) are delivered and incubated with the cells for 24 hrs at 37 degree Celsius. Following the incubation, media with compound is aspirated and the cells are fixed in 4% paraformaldehyde (PFA) containing PBS + 0.2% TX-100. Next, PFA is aspirated, cells are washed two times with PBS plus 0.2% TX-100 and the cells are blocked for 1 hr at room temperature (blocking buffer: LiCOR Blocking Buffer plus 0.2% TX-100). This is followed by aspiration and staining with Alexa-488 conjugated-phospho-rpS6 Ser235/236 antibody for 2 hours at room temperature (Cell Signaling Technology # 4803, 1:50 dilution in blocking buffer). Cells are washed two times with PBS plus 0.2% TX-100, and stained with 10 uM propidium iodide (PI) for 20-25 minutes for cell number measurement (1:500 dilution of Hoescht staining is also added for IN Cell imaging). The plates are scanned on the Acumen Explorer laser scanning instrument (TTP Labtech) using the 488nm laser for simultaneous excitation of the Alexa-488 and PI. […] Fluorescence emission from the PI stain is selected using a 575-640 nm band pass filter. The normalized phospho-S6 staining is calculated as the ratio of the integrated Alexa 488 intensity divided by the integrated PI intensity for the single concentration rapamycin control (7.5 nM) and DMSO columns. […] Inhibition of the pathway is defined based on the normalized phospho-S6 intensity in rapamycin treated cells. Active cells are defined as those with a normalized phospho-S6 staining above this threshold, and each treatment is reported as the % positive cells in the well, where thresholds are defined by selecting wells with the highest and lowest signal and differentiating between the % non-active and % active populations. In addition to the pathway specific phospho-S6 endpoint, the number of PI stained cells from the Acumen is recorded as a measure of cell viability. […]
For orientation: qHTS replaces the single test concentration by a dilution series.
On to `CCOc1cc(CNc2ccc(O)cc2)ccc1OCc1ccc(Cl)cc1`, for which the activity change, negative = inhibition was -17.1%.

For the compound `Cc1cccc(NC(=O)c2c(N)sc3c2CCC(C)C3)c1` (stereo not given), the activity change, negative = inhibition turned out to be 15.3%.

Turning to `Brc1ccc(Nc2c3c(nc4nncn24)CCC3)cc1`, the activity change, negative = inhibition came to 7.81%.

In the case of `CCOc1ccc(S(=O)(=O)N(C(=O)c2ccncc2)c2ccc3oc(C)c(C(=O)OC)c3c2)cc1`, the Potency was 3.69 µM (active).

For the compound `Cc1cccc(NC(=O)Cn2cc(C(=O)C3CCCCC3)c3ccccc32)c1C`, the Potency is 1.04 µM (active).

As for `Cc1ccc(C)c(NC(=O)Nc2cc3c(cc2N2CCCCC2)n(C)c(=O)n3C)c1`, the activity change, negative = inhibition is 3.56%.

With `Cc1ccccc1CS(=O)(=O)c1ncc(Cl)c(C(=O)Nc2nnc(C(C)C)s2)n1`, the activity change, negative = inhibition was -92.9%.

For `CCOc1ccc(NC(=O)N(Cc2c[nH]c3ccccc23)C2CCCCCC2)cc1`, the activity change, negative = inhibition was -15.9%.

Regarding `CCCCOc1cccc(C(=O)N2CCN(CCc3ccncc3)CC2)c1`, the activity change, negative = inhibition came to 0.726%.

For `CCc1nnc(SC(CC)C(=O)Nc2cccc(OC)c2)c2cc3oc(C)cc3n12` (stereo not given), the activity change, negative = inhibition is -6.5%.

For the compound `CCOC(=O)c1ccc(N2C(=O)c3n[nH]c(C)c3C2c2cccc(Br)c2)cc1` (stereo not given), the activity change, negative = inhibition worked out at 4.8%.

Consider `COc1cccc(-c2nnc3sc(CN4CCCCC4)cn23)c1`, for which the Potency was 1.04 µM (active).

Take `Cc1ccc(-c2csc(-c3cc4c([nH]c3=O)CC(c3ccccc3)CC4=O)n2)cc1` (stereo not given): the Potency is 0.927 µM (active).

Take `CCc1ccc(-n2c(=O)c3c4c(sc3n(CC(=O)c3ccc(F)cc3)c2=O)CCC4)cc1`: the activity change, negative = inhibition was -153%.

For `Cc1ccc(NC(=O)CCS(=O)(=O)c2ccc3nc(C)sc3c2)cc1`, the activity change, negative = inhibition is -65.5%.

In the case of `CCc1ccc(NC(=O)CSc2nccn2C2CCCC2)cc1`, the activity change, negative = inhibition is -3.21%.

Turning to `COc1ccc(-n2ncc3c(NCCCOC(C)C)ncnc32)cc1`, the activity change, negative = inhibition came to 1.17%.

Regarding `COc1ccccc1NC(=O)CSc1ccc(-c2ccccn2)nn1`, the Potency was 11.7 µM (active).

With `COc1ccc(-c2ccc(CCC(=O)O)n2-c2cc(Cl)ccc2O)cc1`, the activity change, negative = inhibition is -7.48%.

Turning to `COc1cc2c(cc1OC)n(CC(=O)c1ccc(F)cc1)c(=O)n1nc(CCn3nc(C)cc3C)nc21`, the activity change, negative = inhibition is -5.74%.

On to `CCOC(=O)N1CCN(Cc2nc3cc(NC(=O)CC(C)C)ccc3n2C(C)C)CC1`, for which the Potency was 2.61 µM (active).

Take `COc1ccc(C2CC(=O)c3c([nH]c(C(=O)OC4CCCCCC4)c3C)C2)cc1OC` (stereo not given): the activity change, negative = inhibition was found to be 8.05%.

As for `COc1ccc(OCC(=O)NCc2ccc3c(c2)CCN3C(=O)c2ccccc2)cc1`, the Potency is 16.5 µM (active).

Turning to `COc1ccc(NC(=O)c2c(C)oc3ccc(O)c(CN4CCCC(C)C4)c23)cc1Cl` (stereo not given), the Potency is 9.27 µM (active).

For the compound `CCCCS(=O)(=O)c1nc(-c2ccc(Br)cc2)cc(-c2ccccc2)c1C#N`, the Potency is 6.56 µM (active).

With `CCN(CC)CCn1c(=N)n(CC(O)COc2ccccc2C)c2ccccc21` (stereo not given), the Potency is 4.65 µM (active).

As to `COc1cccc(-c2nc(S(=O)(=O)c3ccc(Cl)cc3)c(NCc3ccccc3)o2)c1`, the activity change, negative = inhibition was 29.5%.

As to `CN(C)c1ccc(Nc2nc3ccccc3n3nnnc23)cc1`, the activity change, negative = inhibition was -10%.

Take `COc1cc(OC)cc(C(=O)NCCc2csc(-c3cccc(C)c3)n2)c1`: the activity change, negative = inhibition is -7.07%.

Consider `Cc1ccc(NC(=O)c2nc(S(=O)(=O)Cc3cccc(C)c3)ncc2Cl)cc1`, for which the activity change, negative = inhibition was -108%.

Regarding `CCS(=O)(=O)c1oc(-c2ccc(F)cc2)nc1S(=O)(=O)c1ccccc1`, the Potency is 0.369 µM (active).

Take `CC(C)OCCCn1c(=O)c2ccccc2n2c(-c3ccc(F)cc3)nnc12`: the activity change, negative = inhibition was 17.3%.

On to `CC1CCCN(CCCNC(=O)c2ccc3c(c2)N(Cc2ccc(Cl)cc2)C(=O)c2ccccc2S3(=O)=O)C1` (stereo not given), for which the Potency is 13.1 µM (active).

With `COC(=O)c1ccccc1NC(=O)CSc1n[nH]c(CC(C)C)n1`, the activity change, negative = inhibition was determined as 5.05%.

Consider `O=C(NC1CCCCC1)/C(=C/c1ccc(Cl)cc1)NC(=O)c1ccccc1`, for which the activity change, negative = inhibition was -5.63%.

For `CCCCC1CCC(C(=O)N2CC(=O)Nc3ccc(Cl)cc3C2c2ccc(F)cc2)CC1` (stereo not given), the activity change, negative = inhibition was -41.1%.

`COc1ccc(Cl)cc1S(=O)(=O)NCc1ccc2c(c1)CCN2C(=O)c1cccc(C)c1`: the activity change, negative = inhibition is -22.6%.

In the case of `O=C(CCCn1c(=O)c2ccccc2n(Cc2cccc(Cl)c2)c1=O)NCCc1ccc(Cl)cc1`, the activity change, negative = inhibition was -4.01%.

Turning to `O=C(c1ccco1)n1nc(-c2ccc(Cl)cc2)nc1NCc1ccccc1`, the activity change, negative = inhibition was -47.3%.

With `O=C(Cn1c(=O)n(Cc2ccc3c(c2)OCO3)c(=O)c2ccc(C(=O)NC3CCCCC3)cc21)Nc1ccccc1F`, the activity change, negative = inhibition was -94.5%.
